# Test results: PubChem BioAssay (NCI)
# This is part of a sample that, as a whole, favours compounds with a hit. Of some 83,000 tested, about 20% had one in any assay.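 Cells were grown in 96-well plates and exposed to the test compound at a single concentration for 48 hours; results are reported as percent growth, with values below 10 considered active.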 Unmarked numbers belong to inactive results. Active and inactive are the calls of the source.
# Key:
# Assay in all cases: NCI-60 one-dose screen, 48 h (100 = growth as untreated, 0 = no growth, -100 = all killed)
# Conditions in all cases: 10 µM unless noted
# SK-MEL-2 melanoma = test system: SK-MEL-2 melanoma
# SN12C renal = test system: SN12C renal
# UO-31 renal = test system: UO-31 renal
# TK-10 renal = test system: TK-10 renal
# ACHN renal = test system: ACHN renal
# CAKI-1 renal = test system: CAKI-1 renal
# A498 renal = test system: A498 renal
# CCRF-CEM leukemia = test system: CCRF-CEM leukemia
# MOLT-4 leukemia = test system: MOLT-4 leukemia
Compound,growth (SK-MEL-2 melanoma),growth (SN12C renal),growth (UO-31 renal),growth (TK-10 renal),growth (ACHN renal),growth (CAKI-1 renal),growth (A498 renal),growth (CCRF-CEM leukemia),growth (MOLT-4 leukemia)
CCCCOc1ccc(NC(=O)n2nc(NC(C)=O)c3cc(NC(C)=O)ccc32)cc1,95%,92.2%,80.9%,89.9%,95.3%,89.2%,105%,62.1%,52%
Cc1ccccc1CCO,86.3%,107%,88.8%,82.4%,98.4%,100%,96.5%,116%,111%
CC(C)CC(CC1=CCC2CC1C2(C)C)C1=C(O)C(C)(C)C(=O)C(C)(C)C1=O (stereo not drawn),-18.2% (active),3.56% (active),8.44% (active),15.6%,3.98% (active),6.44% (active),-17.9% (active),1.78% (active),
C[C@@]1(N2C(=O)OC[C@@H]2c2ccccc2)C(=O)N([C@H](CC(=O)N2CCC(N3CCCCC3)CC2)C(=O)NCc2cccc(C(F)(F)F)c2)[C@@H]1/C=C/c1ccccc1,64.8%,74.3%,57.8%,79.1%,75.2%,82.8%,52.3%,42.6%,10.7%
COc1ccc(C/C(C)=C(\c2ccc(OCCN3CCCCCC3)cc2)c2ccc(OC(=O)C3CCCCC3)cc2)cc1,82.1%,57.1%,38.6%,86.4%,80.8%,86.7%,80.4%,49.7%,32.3%
CNC(=S)N/N=C/CSC/C=N/NC(=S)NC,98.7%,104%,71.7%,103%,99.6%,98.7%,110%,20.4%,48.7%
Cn1c2ccccc2c2c3c(c4c5ccccc5[nH]c4c21)C(=O)N(N)C3=O,99.7%,52.2%,34.8%,82.5%,14.2%,30.7%,60%,26.4%,21.1%
Oc1ccccc1/C=N/Nc1ccc2ccccc2n1,64.5%,61.8%,16.4%,62.8%,40.6%,15.3%,107%,10.7%,7.34% (active)
CCc1ccccc1NC(=O)c1sc2nc3c(cc2c1N)C(=O)CCC3,19.9%,45.4%,44.5%,54.7%,58.4%,29.9%,-9.7% (active),13.6%,24.4%
COc1cccc(-n2cc(-c3nc(Nc4cc(C)[nH]n4)c4ccccc4n3)nn2)c1,50.9%,41%,15.4%,33.3%,24%,2.59% (active),36.1%,32.6%,11%
NC(CC(=O)O)C(=O)OCc1ccccc1 (stereo not drawn),94.8%,105%,71.8%,122%,97.1%,79.9%,85.4%,108%,103%
COc1cc(C2CC(=O)Nc3c2c(C)nn3-c2nc3ccccc3[nH]2)cc(OC)c1OC (stereo not drawn),106%,91.3%,96.8%,109%,102%,114%,78.2%,32%,-42.5% (active)
O=C(O)c1ccc(=O)[nH]n1,116%,94.3%,88.3%,117%,98.8%,109%,105%,112%,
O=C1c2cc3c(cc2-c2c1c1cc(Cl)c(Cl)cc1c(=O)n2C[C@H](O)CO)OCO3,-28.3% (active),-22.2% (active),-61.3% (active),-28% (active),-47.2% (active),-0.657% (active),-73.3% (active),-5.01% (active),-24.8% (active)
Cc1ccc2c(c1)C(=O)/C(=C/c1ccc(OCC(=O)c3ccccc3)cc1)O2,77.8%,98.6%,85.5%,127%,100%,103%,98.3%,151%,33.2%
NCCN1CCN(c2nccc(-c3ccc4ccccc4c3)n2)CC1,76.9%,52.1%,12.4%,73.9%,46.5%,45.3%,61.6%,18%,22.1%
COc1ccc(-c2cc(/C=C3\C(=O)Nc4ccc(Cl)cc43)[nH]n2)cc1,51.2%,63.1%,64.4%,86.9%,56.7%,65.8%,65.7%,35.5%,25.1%
CCOC(=O)c1nc(Nc2cc(C)[nH]n2)c2ccccc2n1,89.4%,97%,76.7%,77.3%,73.4%,37.7%,62.4%,96.9%,102%
Cn1c2c(Cl)c(Cl)ccc2c2ccn3c(=O)c4ccccc4nc3c21,107%,104%,70.1%,162%,93%,89.1%,120%,80.8%,94.7%
O=C1Nc2ccccc2/C1=C/C(=N/c1nnc(-c2ccc(Cl)cc2)s1)c1ccccc1,97.2%,35.5%,-69.2% (active),-36.4% (active),-71.4% (active),15%,104%,-42.7% (active),-26.4% (active)
Cc1cc(Nc2nc(N3CCOCC3)nc3ccccc23)n[nH]1,51.5%,60.2%,35.4%,47.2%,32.8%,9.88% (active),-13.4% (active),65.6%,58.4%
CC/C=C\C[C@H](F)C/C=C1/C(=O)C=C[C@@H]1C/C=C\CCCC(=O)O,65.2%,44.3%,57.5%,128%,39.5%,42.5%,106%,-7.62% (active),-4.45% (active)
CC(=O)Oc1cc2cnc3c4cc(OC(C)=O)c(OC(C)=O)cc4ccc3c2cc1OC(C)=O,56.3%,14.6%,-2.09% (active),21.8%,15.3%,6.51% (active),-15.6% (active),-6.55% (active),-6.19% (active)
O=C(Nc1ccc(F)cc1)Nc1ccc(CCO)cc1,112%,101%,94.1%,112%,110%,103%,85.9%,107%,102%
O=C(N/N=C/c1ccc(O)cc1O)c1cccnc1,55.6%,57.2%,22.2%,39.4%,30.1%,13.4%,92%,5.78% (active),3.3% (active)
Cc1nn(-c2nc3ccccc3[nH]2)c2c1C(c1ccc3c(c1)OCO3)CC(=O)N2 (stereo not drawn),52.9%,41.9%,22.7%,69.4%,31%,65.7%,-8.66% (active),12.1%,-48.5% (active)
CCCCCCCCCCCCCCCC(=O)OCC1OC(n2cnc3c(=S)nc(N)[nH]c32)C(OC(=O)CCCCCCCCCCCCCCC)C1OC(=O)CCCCCCCCCCCCCCC (stereo not drawn),54.7%,84.2%,50%,35.7%,75%,49.4%,116%,15.9%,-24% (active)
CCCCCCCCCCCCCCCC[N+]1(CC)CCCC1,-59.2% (active),-16.7% (active),38.3%,-59.1% (active),9.99% (active),-41.8% (active),-9.64% (active),-67% (active),-67.3% (active)
CN1CCCCC1CCN1c2ccccc2Sc2ccc(Br)cc21 (stereo not drawn),69.5%,73.3%,32.9%,72.3%,58.7%,55.6%,66.7%,32.6%,30.3%
O=C(CN1CCN(c2cc3c(cc2F)c(=O)c(C(=O)N/N=C/c2ccccc2)cn3C2CC2)CC1)N/N=C\c1ccccc1,86.1%,65.7%,53.3%,89.1%,72%,78.1%,78.7%,60.9%,42.7%
